# This is a sample that favours compounds with a hit; in the whole collection about 1.5% have one here.
# E coli Lon inh: inhibitors of E. coli Lon protease, primary screen, biochemical, fluorescence polarization | P0A9M0 | purified E. coli Lon protease | inhibition, % at 7.94 µM | 0.42% of 360,000 active | AID 602123, 2011; in the data active = inhibition above about 13%, passing the limit was not always enough;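 note: 0% = enzyme with probe and DMSO and 100% = no enzyme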
# MCL1-BIM inh: inhibitors of MCL1 binding to BIM-BH3, primary screen, biochemical, fluorescence polarization | Induced myeloid leukemia cell differentiation protein Mcl-1 (Homo sapiens), Q07820 | GST-MCL1 / FITC-Bim-BH3 fluorescence polarization | inhibition, % at 10.9 µM | 0.68% of 320,000 active | AID 2057, 2009;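 active = inhibition above the mean inhibition of all tested compounds plus 3 SD, set per campaign, cut at about 40% in these data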;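 note: 0% = DMSO wells and 100% = unlabeled Bim-BH3 peptide control; higher means more loss of mP so more displacement of Bim peptide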
# Bcl-xL primary: inhibitors of human Bcl-xL, primary screen, biochemical, fluorescence polarization, HTS. GST-Bcl-xL / FITC-Bim BH3 peptide fluorescence polarization. inhibition, % at 10.9 µM. 0.7% of 320,000 active;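 active = inhibition above the mean of all tested compounds plus 3 SD, cutoff set per campaign, cut at about 30% in these data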;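 note: 0% = DMSO wells and 100% = unlabeled Bim-BH3 peptide competitor; inhibitors lower millipolarization by displacing the labeled peptide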
# GLD-1 RNA inh: GLD-1/TGE RNA complex disruptors, primary screen, biochemical, fluorescence polarization. purified GLD-1 + fluorescein TGE RNA. inhibition, % at 5.96 µM. AID 2280, 2010. Female germline-specific tumor suppressor gld-1 (Caenorhabditis elegans), Q17339. 0.44% of 320,000 active;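 active = percent inhibition above a per-plate cutoff, the plate mean of test compounds plus 3 SD, cut at about 30% in these data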;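 note: 0% = DMSO wells with GLD-1 and probe and 100% = wells lacking GLD-1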
# MEX-5 binding: MEX-5 zinc finger RNA-binding disruptors – biochemical, C. elegans, fluorescence polarization, MLPCN library, primary screen | MEX-5/FITC-TCR2 RNA binding; stronger effect = lower value | activity score (negative = inhibition of binding), % at 10 µM | 0.38% of 300,000 active;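 active = inhibition past about -25% in most replicates, and total fluorescence under double the plate's negative control median, limit read from the data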;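 note: 0% = DMSO and -100% = 5 µM competing unlabeled TCR2 RNA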
# EBV gp42 inh: Epstein-Barr virus gp42 inhibitors, primary screen, biochemical, uHTS, fluorescence polarization; inhibition, % (tested at 21.74 µM); Glycoprotein 42 (Epstein-Barr virus (strain AG876)), Q1HVG2; 0.42% of 220,000 active; Fluorescence polarization binding assay, mP read-out; in the data active = inhibition above about 50%
# GLD1 RNA confirm: GLD-1/TGE RNA binding inhibitors, retest, confirmation, biochemical, fluorescence polarization, triplicate; 10% of 550 active; GLD-1/FL-TGE RNA fluorescence polarization; shares compounds with GLD-1 RNA inh; inhibition, % at 5.96 µM;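 active = average inhibition across triplicates above the hit cutoff set in the primary screen, cut at about 32% in these data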;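 note: 0% = GLD-1 with RNA probe and DMSO and 100% = wells lacking GLD-1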
# An asterisk follows results filed as active; nt = not tested or not shown.
SMILES,E coli Lon inh,MCL1-BIM inh,Bcl-xL primary,GLD-1 RNA inh,MEX-5 binding,EBV gp42 inh,GLD1 RNA confirm
CC1C2(C)OCC(C#N)(C(=N)O2)C1(C#N)C#N (configuration not stated),nt,37.0,32.1*,35.5*,-11.9,7.5,6.7
CCOC(=O)CNc1c(-c2ccc(OC)cc2)nc2ccc(Cl)cn12,3.4,17.6,16.0,36.6*,-11.2,11.6,20.1
CCOCCc1nnc(NC(=O)CS(=O)(=O)c2ccc(C)cc2)s1,-2.2,7.5,10.0,3.4,-1.2,nt,nt
Cc1cc(-c2ccc(C)c(S(=O)(=O)Nc3cc(C)on3)c2)on1,-1.1,-0.3,4.7,5.1,1.6,nt,nt
COCCN(C(=O)COC(=O)CCSc1ccc(F)cc1)c1c(N)n(Cc2ccccc2)c(=O)[nH]c1=O,-6.5,-12.1,-0.1,2.5,-1.1,nt,nt
Cc1cc2ccccc2n1CCNC(=O)Cc1ccccc1,9.4,7.6,7.2,16.0,-1.1,-9.8,nt
COc1cccc(Cn2nc3c4cc(F)ccc4n(Cc4ccc(F)cc4)cc-3c2=O)c1,6.3,-6.8,-0.9,2.8,-2.4,nt,nt
COc1ccc2c(c1)CC/C(=C\c1ccc(C)o1)C2=O,-27.6,48.2*,43.3*,39.3*,-2.2,-4.1,-11.6
Cc1ccc(NC(=S)Nc2ccccn2)cc1C,4.2,11.7,10.8,7.1,-1.1,15.9,nt
C=CCNC(=O)/C(C#N)=C/c1c(N2CCN(c3ccc(OC)cc3)CC2)nc2c(C)cccn2c1=O,2.2,10.1,5.4,32.7*,0.9,nt,-8.2
CCN(CC)C(=O)COC(=O)c1cc(-c2ccc(OC)cc2)nc2ccccc12,-11.3,0.5,-0.6,-4.0,0.2,1.3,nt
COC(=O)C1=C(C)NC(=O)CC1c1ccccc1 (configuration not stated),-1.4,8.2,5.9,-2.3,0.4,5.7,nt
CC1(C(=O)NS(=O)(=O)C2CC2)CCN(C(=O)c2ccccc2F)C1 (configuration not stated),1.7,nt,nt,nt,nt,nt,nt
CC1(C)Cc2c(C#N)c(N)sc(=S)c2CO1,2.4,42.8*,39.8*,30.8*,0.9,-2.3,11.7
O=C1CCc2cc(S(=O)(=O)N3CCN(c4cccc(Cl)c4)CC3)ccc2N1,-12.2,-3.0,3.7,6.4,1.9,-14.1,nt
Cc1cccc(N2CCN(C(=O)COc3cc(=O)n(C)c4ccccc34)CC2)c1C,-7.8,2.9,8.4,3.0,1.9,-4.4,nt
CCN(CC)CCNc1cc(C)c(C#N)c2nc3ccccc3n12,-25.7,35.3,33.5*,31.8*,-6.9,nt,4.9
CC(CCC(C)C(C)(C)C)[C@@H]1CC[C@H]2C3C[C@H](OS(O)(=S)=S)[C@H]4C[C@H](OS(O)(=S)=S)[C@@H](OS(O)(=S)=S)C[C@]4(C)[C@H]3CC[C@]12C (some centres not stated) (tested in a mixture with another compound),35.8*,nt,nt,84.9*,nt,nt,71.6*
COc1ccc(S(=O)(=O)C(C#N)c2nc3ccccc3nc2N2CCCC(C)C2)cc1 (configuration not stated),7.7,41.0*,43.4*,33.3*,-7.3,32.0,6.5
CC(C)CCN(C(=O)CCCSc1nc2ccccc2[nH]1)c1c(N)n(Cc2ccccc2)c(=O)[nH]c1=O,19.6,27.4,26.4,47.2*,-13.8,nt,65.0*
COc1cccc(N(CC(=O)NCC2CCCO2)C(=O)CNS(=O)(=O)c2ccccc2)c1 (configuration not stated),-5.0,35.6,41.0*,37.7*,1.8,-6.1,0.8
CC1=C(C(=O)N(C(C)C)C(C)C)CC(CC(=O)NCc2cccs2)C(=O)N1Cc1ccc(C(C)(C)C)cc1 (configuration not stated),-22.5,nt,nt,nt,nt,nt,nt
O=C(C[C@H]1C/C=C\CC[C@H](Cc2ccc(F)cc2)C(=O)OC[C@@H]2CCCN2C1=O)N[C@H](CO)Cc1ccccc1,-3.8,nt,nt,4.0,nt,nt,nt
O=C(Nc1sc2c(c1C(=O)O)CCC2)c1ccccc1,0.4,18.6,11.5,49.2*,1.4,-3.0,1.9

# Screens as filed in PubChem.
